Source: PubChem BioAssay AID1159580 (chemical genetic matrix, 2015)
“And” between values parts separate entries of the source, which are not always exact repeats. Equal entries are not always repeated. Hit rate of the full screen: of about 5,500 compounds, about 2,000 (36%) were called active. Not shown: some 18% with an inconclusive outcome. Rule as the data show it: active = normalized growth mostly below about 0.91 (no sharp cut-off); inconclusive = no clear call, values can overlap the other calls; inactive = mostly above about 0.92. The list shows a part of the results.

Experiment: chemical genetic growth profiling, strain panel (AID 1159580);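 also: tested at 20 µM; growth read once vehicle control cultures reached saturation at 30 °C; 1 = growth at the plate median or of vehicle wells; lower values mean less growth of the strain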
Conditions: S. cerevisiae deletion strains, growth OD

Measured: normalized growth

CC(=O)OCC1=C(C(=O)O)N2C(=O)[C@@H](NC(=O)Cc3cccs3)[C@H]2SC1
inactive: locus YAL013W, strain DEP1, active compounds read low 0.991 | locus YAL021C, strain ccr4, active compounds read low 1.03 | locus YAL026C, strain drs2, active compounds read low 0.991 | locus YAL030W, strain snc1, active compounds read low 1.02 | locus YBL061C, strain skt5, active compounds read low 1.03 | locus YBR009C, strain hhf1, active compounds read low 0.974 | locus YBR021W, strain FUR4, active compounds read low 1.01 | locus YBR023C, strain chs3, active compounds read low 1.03 | locus YBR171W, strain sec66, active compounds read low 1.02 | locus YBR229C, strain ROT2, active compounds read low 0.948 | locus YBR231C, strain swc5, active compounds read low 0.988 | locus YBR279W, strain paf1, active compounds read low 0.987 | locus YCL011C, strain gbp2, active compounds read low 0.973 | locus YCL016C, strain dcc1, active compounds read low 0.986 | locus YCL029C, strain bik1, active compounds read low 0.984 | locus YCL069W, strain vba3, active compounds read low 1.01 | locus YCR088W, strain abp1, active compounds read low 1.01 | locus YDL005C, strain med2, active compounds read low 1.03 | locus YDL035C, strain GPR1, active compounds read low 0.96 | locus YDL040C, strain nat1, active compounds read low 1.02 | locus YDL074C, strain BRE1, active compounds read low 0.993 | locus YDL101C, strain DUN1, active compounds read low 0.989 | locus YDL134C, strain PPH21, active compounds read low 0.959 | locus YDL185W, strain tfp1, active compounds read low 0.965 | locus YDL192W, strain arf1, active compounds read low 0.977 | locus YDR001C, strain nth1, active compounds read low 1.02 | locus YDR069C, strain doa4, active compounds read low 1.03 | locus YDR101C, strain arx1, active compounds read low 0.972 | locus YDR137W, strain rgp1, active compounds read low 0.962 | locus YDR150W, strain NUM1, active compounds read low 0.983 | locus YDR159W, strain sac3, active compounds read low 1.05 | locus YDR162C, strain NBP2, active compounds read low 0.948 | locus YDR195W, strain ref2 1.04 | locus YDR297W, strain sur2, active compounds read low 1.02 | locus YDR318W, strain mcm21, active compounds read low 0.991 | locus YDR334W, strain swr1, active compounds read low 0.986 | locus YDR335W, strain msn5, active compounds read low 0.99 | locus YDR388W, active compounds read low 0.981 | locus YDR392W, strain spt3, active compounds read low 0.959 | locus YDR502C, strain sam2, active compounds read low 0.997 | locus YEL003W, strain gim4, active compounds read low 1 | locus YEL037C, strain rad23, active compounds read low 1 | locus YEL061C, strain CIN8 (second series), active compounds read low 1.01 | locus YEL061C, strain CIN8, active compounds read low 0.984 | locus YER015W, strain faa2, active compounds read low 0.972 | locus YER016W, strain bim1, active compounds read low 0.987 | locus YER110C, active compounds read low 0.972 | locus YER111C, strain swi4, active compounds read low 0.995 | locus YER155C, strain BEM2 (second series), active compounds read low 1 | locus YER155C, strain BEM2, active compounds read low 1 | locus YER167W, strain BCK2, active compounds read low 0.986 | locus YFR010W, strain ubp6, active compounds read low 1.01 | locus YGL078C, strain dbp3, active compounds read low 0.987 | locus YGL086W, strain mad1, active compounds read low 0.979 | locus YGL167C, strain pmr1, active compounds read low 1.02 | locus YGL173C, strain kem1, active compounds read low 0.987 | locus YGL227W, strain vid30, active compounds read low 1.04 | locus YGL240W, strain doc1, active compounds read low 1.06 | locus YGL248W, strain PDE1, active compounds read low 1.01 | locus YGL253W, strain hxk2, active compounds read low 1 | locus YGR135W, strain pre9, active compounds read low 1.04 | locus YGR252W, strain gcn5, active compounds read low 1.03 | locus YHR013C, strain ard1, active compounds read low 1.03 | locus YHR027C, strain rpn1, active compounds read low 0.994 | locus YHR030C, strain SLT2, active compounds read low 0.977 and 0.94 | locus YHR079C, strain IRE1 (second series), active compounds read low 0.995 | locus YHR079C, strain IRE1, active compounds read low 0.976 | locus YHR094C, strain hxt1, active compounds read low 0.982 | locus YHR129C, strain ARP1, active compounds read low 0.984 | locus YHR142W, strain chs7, active compounds read low 0.995 | locus YHR200W, strain rpn10, active compounds read low 0.983 | locus YIL066C, strain RNR3, active compounds read low 0.972 | locus YIL073C, strain SPO22, active compounds read low 1.04 | locus YIL125W, strain kgd1, active compounds read low 0.983 | locus YIR030C, strain dcg1, active compounds read low 0.99 | locus YJL092W, strain hpr5, active compounds read low 1.01 | locus YJL095W, strain BCK1 (second series), active compounds read low 1 | locus YJL095W, strain BCK1, active compounds read low 1.05 and 0.96 | locus YJL115W, strain asf1, active compounds read low 1.02 | locus YJL129C, strain trk1, active compounds read low 1.05 | locus YJL134W, strain LCB3, active compounds read low 0.99 | locus YJL154C, strain vps35, active compounds read low 1.02 | locus YJL164C, strain tpk1, active compounds read low 0.972 | locus YJL166W, strain qcr8, active compounds read low 0.996 | locus YJL168C, strain set2, active compounds read low 0.986 | locus YJL187C, strain SWE1 (second series), active compounds read low 1.01 | locus YJL187C, strain SWE1, active compounds read low 1.01 | locus YJR043C, strain POL32, active compounds read low 0.963 | locus YJR066W, strain TOR1, active compounds read low 0.995 | locus YJR075W, strain HOC1, active compounds read low 1 | locus YKL009W, strain mrt4, active compounds read low 1 | locus YKL068W, active compounds read low 0.977 | locus YKL085W, strain MDH1 (second series), active compounds read low 0.966 | locus YKL085W, strain MDH1, active compounds read low 0.966 | locus YKL160W, strain elf1, active compounds read low 1.01 | locus YKR001C, strain vps1, active compounds read low 0.986 | locus YKR026C, strain gcn3, active compounds read low 1.04 | locus YKR091W, strain srl3, active compounds read low 0.999 | locus YLL001W, strain dnm1, active compounds read low 0.992 | locus YLL026W, active compounds read low 1.02 | locus YLL041C, strain sdh2, active compounds read low 1.02 | locus YLR027C, strain aat2, active compounds read low 1.01 | locus YLR039C, strain RIC1, active compounds read low 0.986 | locus YLR058C, strain SHM2, active compounds read low 0.978 | locus YLR102C, strain apc9, active compounds read low 0.987 | locus YLR113W, strain HOG1, active compounds read low 0.971 | locus YLR221C, strain rsa3, active compounds read low 0.996 | locus YLR258W, strain gsy2, active compounds read low 1 | locus YLR262C, strain YPT6 (second series), active compounds read low 1.01 | locus YLR262C, strain YPT6, active compounds read low 0.937 | locus YLR268W, strain sec22, active compounds read low 0.975 | locus YLR320W, strain mms22, active compounds read low 0.978 | locus YLR330W, strain CHS5, active compounds read low 0.99 | locus YLR342W, strain FKS1 (second series), active compounds read low 1 | locus YLR342W, strain FKS1, active compounds read low 0.992 | locus YLR357W, strain rsc2, active compounds read low 0.991 | locus YLR370C, strain arc18, active compounds read low 1 | locus YLR371W, strain rom2, active compounds read low 0.998 | locus YLR384C, strain iki3, active compounds read low 1.03 | locus YLR418C, strain cdc73, active compounds read low 1.01 | locus YML016C, strain PPZ1, active compounds read low 0.996 | locus YML032C, strain rad52, active compounds read low 0.98 | locus YML120C, strain ndi1, active compounds read low 1 | locus YML124C, strain tub3, active compounds read low 0.985 | locus YMR058W, strain fet3, active compounds read low 0.923 | locus YMR078C, strain ctf18, active compounds read low 0.986 | locus YMR125W, strain sto1, active compounds read low 1.03 | locus YMR129W, active compounds read low 1.02 | locus YMR205C, strain PFK2, active compounds read low 1.02 | locus YMR223W, strain ubp8, active compounds read low 1.01 | locus YMR231W, strain pep5, active compounds read low 1.01 | locus YMR263W, strain SAP30, active compounds read low 0.998 | locus YMR307W, strain GAS1, active compounds read low 0.898 | locus YNL067W, strain RPL9B, active compounds read low 1.01 | locus YNL071W, strain lat1, active compounds read low 0.994 | locus YNL183C, strain NPR1, active compounds read low 0.919 | locus YNL209W, strain ssb2, active compounds read low 1 | locus YNL233W, strain BNI4, active compounds read low 1.03 | locus YNL248C, strain rpa49, active compounds read low 0.993 | locus YNL250W, strain rad50, active compounds read low 0.995 | locus YNL271C, strain bni1, active compounds read low 1 | locus YNL298W, strain CLA4, active compounds read low 0.979 | locus YNL307C, strain MCK1, active compounds read low 0.988 | locus YNL322C, strain KRE1 (second series), active compounds read low 1.01 | locus YNL322C, strain KRE1, active compounds read low 0.989 | locus YNR049C, strain mso1, active compounds read low 1.02 | locus YNR052C, strain pop2, active compounds read low 0.985 | locus YOL006C, strain TOP1, active compounds read low 1.13 | locus YOL012C, strain htz1 0.756 | locus YOL147C, strain pex11, active compounds read low 0.986 | locus YOR001W, strain rrp6, active compounds read low 1.02 | locus YOR061W, strain CKA2, active compounds read low 0.968 | locus YOR069W, strain VPS5, active compounds read low 0.987 | locus YOR070C, strain gyp1, active compounds read low 0.995 | locus YOR080W, strain dia2, active compounds read low 1.02 | locus YOR083W, strain WHI5, active compounds read low 0.993 | locus YOR106W, strain vam3, active compounds read low 0.981 | locus YOR136W, strain idh2, active compounds read low 0.983 | locus YOR144C, strain elg1, active compounds read low 0.988 | locus YOR184W, strain ser1, active compounds read low 1 | locus YOR231W, strain MKK1, active compounds read low 0.972 | locus YOR265W, strain rbl2, active compounds read low 1.02 | locus YOR270C, strain vph1, active compounds read low 0.925 | locus YOR290C, strain snf2, active compounds read low 0.992 | locus YOR316C, strain cot1, active compounds read low 0.973 | locus YPL051W, strain arl3, active compounds read low 0.995 | locus YPL055C, strain LGE1, active compounds read low 0.989 | locus YPL078C, strain atp4, active compounds read low 1.02 | locus YPL106C, strain sse1, active compounds read low 0.945 | locus YPL240C, strain hsp82, active compounds read low 1.04 | locus YPL256C, strain CLN2, active compounds read low 0.962 | locus YPR119W, strain clb2, active compounds read low 0.984 | locus YPR141C, strain kar3, active compounds read low 0.983 | locus YPR163C, strain tif3, active compounds read low 0.984 | locus YPR167C, strain met16, active compounds read low 0.997 | strain wtn01, active compounds read low 1
